Our source for the inhibition values is ChEMBL document CHEMBL1961873, “Compounds: GSK PKIS; Assays: Nanosyn kinase panel” (2012).

In general, inhibition refers to the change of the read-out against control, counted positive when it falls.

The target in test [1] is Mitogen-activated protein kinase 3 (Homo sapiens) (UniProt P27361). As to conditions: at 1 µM.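 Note: values are mean percent inhibition of MAPK3.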
For test [2], the target named is SRSF protein kinase 3 (Homo sapiens) (UniProt Q9UPE1). As to conditions: at 0.1 µM.
Test [3] has the same target. As to conditions: at 1 µM.
In test [4] the target is Mitogen-activated protein kinase 14 (Homo sapiens) (UniProt Q16539). As to conditions: at 0.1 µM.
The target is the same in test [5]. As to conditions: at 1 µM.
The target in test [6] is Mitogen-activated protein kinase 11 (Homo sapiens) (UniProt Q15759). As to conditions: at 0.1 µM.
For test [7] the target is unchanged. As to conditions: at 1 µM.
Test [8] deals with T1, Mitogen-activated protein kinase 13 (Homo sapiens) (UniProt O15264).
T1 sequence (whole entry): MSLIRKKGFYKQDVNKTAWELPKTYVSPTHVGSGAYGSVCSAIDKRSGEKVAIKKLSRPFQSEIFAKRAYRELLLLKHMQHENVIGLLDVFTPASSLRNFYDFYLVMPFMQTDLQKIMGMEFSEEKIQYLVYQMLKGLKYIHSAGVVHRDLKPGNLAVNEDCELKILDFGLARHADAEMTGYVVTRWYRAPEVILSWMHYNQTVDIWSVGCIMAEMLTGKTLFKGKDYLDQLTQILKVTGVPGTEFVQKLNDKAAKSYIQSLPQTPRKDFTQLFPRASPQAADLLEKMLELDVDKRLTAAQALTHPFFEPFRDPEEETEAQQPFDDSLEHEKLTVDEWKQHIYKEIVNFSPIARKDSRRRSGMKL
As to conditions: at 0.1 µM.

Test [9] has as its target T1, Mitogen-activated protein kinase 13 (Homo sapiens). As to conditions: at 1 µM.
Test [10] deals with T2, Mitogen-activated protein kinase 12 (Homo sapiens) (UniProt P53778).
T2 sequence (whole entry): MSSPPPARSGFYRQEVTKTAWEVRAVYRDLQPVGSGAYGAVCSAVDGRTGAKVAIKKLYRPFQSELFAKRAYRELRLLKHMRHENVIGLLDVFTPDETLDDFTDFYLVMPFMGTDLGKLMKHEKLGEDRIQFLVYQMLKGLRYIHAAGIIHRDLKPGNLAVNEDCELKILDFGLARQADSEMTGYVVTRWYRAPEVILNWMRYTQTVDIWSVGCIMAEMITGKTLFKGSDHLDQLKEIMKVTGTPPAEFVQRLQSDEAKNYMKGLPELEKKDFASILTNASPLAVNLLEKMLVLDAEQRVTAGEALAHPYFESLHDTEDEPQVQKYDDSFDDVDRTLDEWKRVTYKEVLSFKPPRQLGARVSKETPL
As to conditions: at 0.1 µM.

Test [11] addresses T2, Mitogen-activated protein kinase 12 (Homo sapiens). As to conditions: at 1 µM.
The target in test [12] is SRSF protein kinase 1 (Homo sapiens) (UniProt Q96SB4). As to conditions: at 0.1 µM.
For test [13] the target is unchanged. As to conditions: at 1 µM.
The target in test [14] is Phosphatidylinositol 4,5-bisphosphate 3-kinase catalytic subunit alpha isoform (Homo sapiens) (UniProt P42336). As to conditions: at 0.1 µM.
Test [15] has the same target. As to conditions: at 1 µM.
For test [16], the target named is T3, Phosphatidylinositol 4,5-bisphosphate 3-kinase catalytic subunit delta isoform (Homo sapiens) (UniProt O00329).
T3 sequence (whole entry): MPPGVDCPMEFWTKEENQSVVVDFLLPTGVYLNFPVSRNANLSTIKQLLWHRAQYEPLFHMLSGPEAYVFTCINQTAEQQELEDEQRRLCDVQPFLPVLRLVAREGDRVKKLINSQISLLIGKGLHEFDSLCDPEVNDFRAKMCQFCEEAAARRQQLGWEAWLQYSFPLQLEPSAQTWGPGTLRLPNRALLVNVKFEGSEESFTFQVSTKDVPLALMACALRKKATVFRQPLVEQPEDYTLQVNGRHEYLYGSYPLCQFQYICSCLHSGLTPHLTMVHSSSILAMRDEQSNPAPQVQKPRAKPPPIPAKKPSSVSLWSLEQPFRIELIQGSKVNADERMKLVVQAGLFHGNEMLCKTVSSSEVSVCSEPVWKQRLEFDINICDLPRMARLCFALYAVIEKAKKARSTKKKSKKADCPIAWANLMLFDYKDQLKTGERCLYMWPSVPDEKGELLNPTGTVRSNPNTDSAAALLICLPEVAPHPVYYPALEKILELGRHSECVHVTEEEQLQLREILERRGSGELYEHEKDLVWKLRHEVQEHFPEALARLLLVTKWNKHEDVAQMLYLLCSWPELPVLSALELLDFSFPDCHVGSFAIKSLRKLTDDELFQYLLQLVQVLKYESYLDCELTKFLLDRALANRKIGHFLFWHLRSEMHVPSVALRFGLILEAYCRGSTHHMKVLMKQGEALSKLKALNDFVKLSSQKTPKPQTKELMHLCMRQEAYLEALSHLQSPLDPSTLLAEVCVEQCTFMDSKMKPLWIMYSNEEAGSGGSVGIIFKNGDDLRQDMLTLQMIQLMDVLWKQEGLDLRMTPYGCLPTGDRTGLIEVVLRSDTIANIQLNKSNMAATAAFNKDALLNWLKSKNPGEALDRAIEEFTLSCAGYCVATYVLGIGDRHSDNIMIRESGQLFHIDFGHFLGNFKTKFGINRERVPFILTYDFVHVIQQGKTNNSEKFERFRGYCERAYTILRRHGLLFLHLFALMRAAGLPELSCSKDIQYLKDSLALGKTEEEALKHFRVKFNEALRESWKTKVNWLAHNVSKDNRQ
As to conditions: at 0.1 µM.

For test [17], the target named is T3, Phosphatidylinositol 4,5-bisphosphate 3-kinase catalytic subunit delta isoform (Homo sapiens). As to conditions: at 1 µM.
The target in test [18] is Phosphatidylinositol 4-kinase beta (Homo sapiens) (UniProt Q9UBF8). As to conditions: at 0.1 µM.
The target is the same in test [19]. As to conditions: at 1 µM.
Test [20] addresses Sphingosine kinase 1 (Homo sapiens) (UniProt Q9NYA1). As to conditions: at 0.1 µM.

Chain of Sphingosine kinase 1 (Homo sapiens) (Q9NYA1 whole entry): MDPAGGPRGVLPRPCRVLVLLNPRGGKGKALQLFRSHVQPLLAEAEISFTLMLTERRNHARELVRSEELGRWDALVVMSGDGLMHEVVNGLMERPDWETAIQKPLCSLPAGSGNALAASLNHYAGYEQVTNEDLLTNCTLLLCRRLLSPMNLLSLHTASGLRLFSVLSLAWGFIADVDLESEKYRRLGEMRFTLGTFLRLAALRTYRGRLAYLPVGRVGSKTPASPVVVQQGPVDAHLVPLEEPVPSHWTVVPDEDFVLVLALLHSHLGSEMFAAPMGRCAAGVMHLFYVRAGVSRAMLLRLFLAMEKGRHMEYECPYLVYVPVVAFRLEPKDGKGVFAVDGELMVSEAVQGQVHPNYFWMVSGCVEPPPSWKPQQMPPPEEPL
Chain of Phosphatidylinositol 4,5-bisphosphate 3-kinase catalytic subunit alpha isoform (Homo sapiens) (P42336 whole entry, canonical isoform): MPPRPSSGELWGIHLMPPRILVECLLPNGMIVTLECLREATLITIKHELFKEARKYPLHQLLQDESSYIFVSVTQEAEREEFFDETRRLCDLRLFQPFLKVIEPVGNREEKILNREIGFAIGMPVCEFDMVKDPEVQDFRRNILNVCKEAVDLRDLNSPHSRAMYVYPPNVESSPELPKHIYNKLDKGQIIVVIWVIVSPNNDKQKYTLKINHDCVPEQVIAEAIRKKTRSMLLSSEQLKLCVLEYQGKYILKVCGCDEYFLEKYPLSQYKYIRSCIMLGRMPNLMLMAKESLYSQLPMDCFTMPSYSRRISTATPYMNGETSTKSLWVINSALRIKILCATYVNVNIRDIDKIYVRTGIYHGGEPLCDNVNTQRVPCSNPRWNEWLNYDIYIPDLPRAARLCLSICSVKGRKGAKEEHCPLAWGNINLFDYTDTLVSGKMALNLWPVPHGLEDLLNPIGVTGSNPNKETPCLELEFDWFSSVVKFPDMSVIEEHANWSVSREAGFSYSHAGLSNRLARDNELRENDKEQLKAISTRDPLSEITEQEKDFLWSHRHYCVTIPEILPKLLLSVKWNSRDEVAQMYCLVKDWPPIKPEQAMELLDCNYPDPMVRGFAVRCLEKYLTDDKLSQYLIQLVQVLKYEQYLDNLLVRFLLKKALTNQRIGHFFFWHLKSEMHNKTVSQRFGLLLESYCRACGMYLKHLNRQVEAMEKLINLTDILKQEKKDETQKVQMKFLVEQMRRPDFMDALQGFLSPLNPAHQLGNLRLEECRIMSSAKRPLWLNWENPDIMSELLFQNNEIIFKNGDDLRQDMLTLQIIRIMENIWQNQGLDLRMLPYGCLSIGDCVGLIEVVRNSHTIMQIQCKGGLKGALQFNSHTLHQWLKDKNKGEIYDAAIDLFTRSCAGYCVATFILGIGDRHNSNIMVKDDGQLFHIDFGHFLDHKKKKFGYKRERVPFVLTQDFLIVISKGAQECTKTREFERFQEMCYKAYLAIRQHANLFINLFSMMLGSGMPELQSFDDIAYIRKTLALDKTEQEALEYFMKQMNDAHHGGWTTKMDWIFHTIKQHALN
Chain of SRSF protein kinase 1 (Homo sapiens) (Q96SB4 whole entry): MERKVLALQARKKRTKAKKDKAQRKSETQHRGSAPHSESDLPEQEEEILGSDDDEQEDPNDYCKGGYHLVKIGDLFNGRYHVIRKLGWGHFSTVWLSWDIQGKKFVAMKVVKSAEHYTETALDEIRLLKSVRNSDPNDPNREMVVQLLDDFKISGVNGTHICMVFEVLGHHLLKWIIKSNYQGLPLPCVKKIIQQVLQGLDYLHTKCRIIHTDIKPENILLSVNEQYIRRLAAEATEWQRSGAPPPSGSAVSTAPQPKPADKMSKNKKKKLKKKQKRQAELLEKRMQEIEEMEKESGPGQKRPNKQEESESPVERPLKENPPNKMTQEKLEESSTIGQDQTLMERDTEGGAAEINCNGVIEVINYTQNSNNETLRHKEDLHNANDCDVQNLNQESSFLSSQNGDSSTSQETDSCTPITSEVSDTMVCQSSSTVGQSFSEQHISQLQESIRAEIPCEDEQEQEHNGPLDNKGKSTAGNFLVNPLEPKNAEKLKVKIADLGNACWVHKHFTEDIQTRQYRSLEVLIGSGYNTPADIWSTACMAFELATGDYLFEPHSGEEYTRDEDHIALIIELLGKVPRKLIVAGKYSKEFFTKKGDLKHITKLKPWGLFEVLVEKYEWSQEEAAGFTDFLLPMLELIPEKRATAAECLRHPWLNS
Chain of SRSF protein kinase 3 (Homo sapiens) (Q9UPE1 whole entry): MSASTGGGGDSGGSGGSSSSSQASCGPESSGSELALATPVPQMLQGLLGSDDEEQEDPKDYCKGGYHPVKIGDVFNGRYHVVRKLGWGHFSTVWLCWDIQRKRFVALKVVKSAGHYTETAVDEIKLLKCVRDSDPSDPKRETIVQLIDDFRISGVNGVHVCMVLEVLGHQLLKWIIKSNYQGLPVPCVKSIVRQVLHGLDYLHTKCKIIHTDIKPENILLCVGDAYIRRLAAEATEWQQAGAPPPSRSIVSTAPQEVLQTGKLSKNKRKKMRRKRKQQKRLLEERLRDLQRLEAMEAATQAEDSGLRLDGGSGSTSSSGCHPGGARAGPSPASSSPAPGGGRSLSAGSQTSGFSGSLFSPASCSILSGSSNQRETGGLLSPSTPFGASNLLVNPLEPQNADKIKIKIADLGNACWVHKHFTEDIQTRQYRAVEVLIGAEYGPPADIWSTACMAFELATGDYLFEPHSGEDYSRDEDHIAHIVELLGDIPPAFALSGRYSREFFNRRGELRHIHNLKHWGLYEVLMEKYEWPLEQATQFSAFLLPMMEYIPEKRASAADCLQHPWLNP
Chain of Mitogen-activated protein kinase 14 (Homo sapiens) (Q16539 whole entry): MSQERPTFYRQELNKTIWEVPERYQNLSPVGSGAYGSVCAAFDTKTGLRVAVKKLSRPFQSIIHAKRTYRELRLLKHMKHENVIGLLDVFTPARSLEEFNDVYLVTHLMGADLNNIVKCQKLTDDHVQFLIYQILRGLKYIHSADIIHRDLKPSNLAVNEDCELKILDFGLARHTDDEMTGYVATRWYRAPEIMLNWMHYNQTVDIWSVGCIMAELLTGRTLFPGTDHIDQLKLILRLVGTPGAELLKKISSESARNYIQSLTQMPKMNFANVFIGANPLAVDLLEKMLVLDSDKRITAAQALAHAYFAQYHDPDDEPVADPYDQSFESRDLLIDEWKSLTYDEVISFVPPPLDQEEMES
Chain of Phosphatidylinositol 4-kinase beta (Homo sapiens) (Q9UBF8 2-816 limits assumed): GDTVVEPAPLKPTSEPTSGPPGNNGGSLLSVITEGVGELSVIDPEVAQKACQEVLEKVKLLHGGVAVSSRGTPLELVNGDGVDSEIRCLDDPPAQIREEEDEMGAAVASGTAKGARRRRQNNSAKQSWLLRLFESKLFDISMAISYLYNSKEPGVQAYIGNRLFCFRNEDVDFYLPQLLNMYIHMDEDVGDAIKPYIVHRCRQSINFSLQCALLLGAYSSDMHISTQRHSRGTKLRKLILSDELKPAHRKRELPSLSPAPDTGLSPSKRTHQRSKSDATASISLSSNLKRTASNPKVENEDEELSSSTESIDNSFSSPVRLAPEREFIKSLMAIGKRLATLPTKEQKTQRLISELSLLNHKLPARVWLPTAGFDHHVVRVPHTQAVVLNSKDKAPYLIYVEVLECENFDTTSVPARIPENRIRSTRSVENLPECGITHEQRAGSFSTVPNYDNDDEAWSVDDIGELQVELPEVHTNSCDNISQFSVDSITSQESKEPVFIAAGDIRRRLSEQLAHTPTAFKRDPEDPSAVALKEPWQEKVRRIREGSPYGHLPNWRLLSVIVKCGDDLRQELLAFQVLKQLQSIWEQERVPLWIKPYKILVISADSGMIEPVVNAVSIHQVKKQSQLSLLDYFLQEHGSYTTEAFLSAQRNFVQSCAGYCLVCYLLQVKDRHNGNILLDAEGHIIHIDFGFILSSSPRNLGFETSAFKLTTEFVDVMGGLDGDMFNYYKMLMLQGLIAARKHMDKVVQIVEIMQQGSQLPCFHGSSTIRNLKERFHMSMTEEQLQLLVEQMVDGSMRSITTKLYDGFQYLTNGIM
Chain of Mitogen-activated protein kinase 3 (Homo sapiens) (P27361 whole entry): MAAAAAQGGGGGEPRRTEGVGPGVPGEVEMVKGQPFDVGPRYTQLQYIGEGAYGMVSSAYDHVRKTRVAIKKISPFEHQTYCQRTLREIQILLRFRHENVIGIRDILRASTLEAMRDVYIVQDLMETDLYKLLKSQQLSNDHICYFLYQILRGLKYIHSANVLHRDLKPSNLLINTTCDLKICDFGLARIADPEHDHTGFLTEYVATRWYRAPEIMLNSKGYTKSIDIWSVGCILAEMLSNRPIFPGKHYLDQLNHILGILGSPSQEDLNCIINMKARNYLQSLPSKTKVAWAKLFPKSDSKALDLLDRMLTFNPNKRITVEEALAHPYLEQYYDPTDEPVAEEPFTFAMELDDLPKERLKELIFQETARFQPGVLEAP
Chain of Mitogen-activated protein kinase 11 (Homo sapiens) (Q15759 whole entry): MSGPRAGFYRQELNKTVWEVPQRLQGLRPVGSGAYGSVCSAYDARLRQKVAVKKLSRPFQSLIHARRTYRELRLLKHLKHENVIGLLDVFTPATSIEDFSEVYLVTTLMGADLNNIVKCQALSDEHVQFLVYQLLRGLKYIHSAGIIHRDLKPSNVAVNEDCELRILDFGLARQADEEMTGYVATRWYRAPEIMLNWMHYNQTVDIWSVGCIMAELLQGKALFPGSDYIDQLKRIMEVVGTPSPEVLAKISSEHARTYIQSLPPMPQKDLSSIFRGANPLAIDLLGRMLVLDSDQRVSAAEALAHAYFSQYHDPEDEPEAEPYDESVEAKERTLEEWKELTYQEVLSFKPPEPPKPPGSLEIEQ

For `CCN1CCC(CC(=O)Nc2n[nH]c3nnc(-c4cccc(F)c4F)cc23)CC1`, the inhibition in test [1] is 2.9%; in test [2], -0.22%; in [3] it was 0.53%; in [4], 1.3%; in test [5], 1.76%; in [6] it was 2.75%. Further, the inhibition in test [7] was 4.66%; in [8], 1.08%; in test [9] it was 0.01%; in test [10] it was 1.4%; in test [11], 1.97%; in [12], -2.57%. In addition, the inhibition is -3.98% in test [13]; 3.38% in test [14]; 2.58% in [15]; 2.16% in [16]; 1.94% in [17]; 2.58% in test [18]. Further, the inhibition was -1.91% in test [19] and 0.09% in test [20].

`Cc1cccc2c1NC(=O)/C2=N\Nc1ccc(S(N)(=O)=O)cc1`: the inhibition in test [1] came out at 2.55%; in [2], 0.51%; in test [3], 1.03%; in test [4], 3.09%; in [5], 5.54%; in test [6], 1.05%. Moreover, the inhibition is 1.3% in [7]; 1.89% in test [8]; 3.48% in test [9]; -3.68% in [10]; 0.72% in test [11]; -0.92% in test [12]. Moreover, the inhibition in [13] is -1.02%; in test [14], 2.47%; in [15], 1.9%; in test [16], 1.83%; in test [17], 3.28%; in test [18], -4.22%. The inhibition in test [19] is -2.85%; in test [20] it was 0.78%.

For the molecule `CCn1c(-c2nonc2N)nc2cnc(Oc3cccc(NC(=O)c4ccc(N(C)C)cc4)c3)cc21`, the inhibition was 1.36% in test [1]; -1.98% in test [2]; -3.41% in [3]; -0.32% in test [4]; 8.29% in test [5]; 1.19% in test [6]. In addition, the inhibition is 1.94% in test [7]; -1.13% in [8]; 2.57% in test [9]; 0.02% in test [10]; 1.5% in test [11]; -1.72% in test [12]. The inhibition in [13] was -1.86%; in [14] it was -0.72%; in test [15] it was 0.76%; in test [16], 0.62%; in test [17], 1.65%; in test [18] it was -0.87%. For the same molecule, the inhibition in test [19] is 2.47%; in [20], -2.61%.

Regarding `Cc1ccc2c(-c3ccnc(Nc4ccccc4)n3)c(-c3ccc(F)cc3)nn2n1`, the inhibition in [1] was 14.5%; in test [2], 1.07%; in [3], 1.53%; in test [4], 71%; in [5], 88.5%; in test [6], 34.1%. The inhibition was 73.3% in test [7]; -0.61% in test [8]; 5.7% in test [9]; 0.48% in test [10]; 2.32% in test [11]; -1.57% in test [12]. Further, the inhibition is -2.42% in [13]; 2.88% in test [14]; 0.97% in test [15]; 2.44% in [16]; 4.54% in [17]; 2.52% in test [18]. Also, the values for the inhibition in [19] and in test [20] were 1.56% and 0%, respectively.

On to `FC(F)(F)c1cccc(-c2nn3ncccc3c2-c2ccnc(Nc3ccc4c(c3)OCCO4)n2)c1`, for which the inhibition in test [1] is 2.04%; in test [2], -0.87%; in test [3], -0.58%; in test [4], 30%; in test [5], 73.7%; in [6], 14.1%. The inhibition was 52.2% in test [7]; 0.07% in test [8]; 3.46% in test [9]; 3.07% in test [10]; 2.93% in test [11]; -2.68% in test [12]. Besides, the inhibition in test [13] was -5.33%; in test [14], 1.87%; in test [15], 3.02%; in test [16] it was 1.36%; in test [17] it was 4%; in test [18], -4.9%. In addition, the inhibition was 3.59% in test [19] and -1.16% in test [20].

Turning to `COc1cc(Nc2nccc(Nc3ccc4c(C)n[nH]c4c3)n2)cc(OC)c1OC`, the inhibition in test [1] was 2.18%; in test [2], 1.08%; in [3], 0.79%; in [4], 4.78%; in [5] it was 10%; in test [6], 2.04%. Besides, the inhibition in test [7] was 6.13%; in [8] it was 3.72%; in test [9], 4.71%; in test [10], -0.26%; in [11] it was 1.69%; in [12], -2.15%. Moreover, the inhibition in test [13] is -3.51%; in test [14], 1.57%; in test [15], 3.03%; in [16], 2.45%; in [17], 21.3%; in test [18], 3.96%. Moreover, the inhibition in [19] was 4.89%; in test [20], -0.37%.
